According to PubChem BioAssay AID1471 (National Center for Advancing Translational Sciences (NCATS), 2008):
The whole screen tested about 230,000 compounds, of which about 310 (0.13%) were called active. Roughly 2% stayed inconclusive and do not appear here. Calls follow the shape of the dose curve; as a rule, active = well fitted activation curve with a large enough effect; inconclusive = small, poorly fitted or top-dose-only effect; inactive = no such curve, though single readings can be large or run the other way. What follows is part of a selection rich in actives, with near analogues and random picks from the rest.

Test: qHTS Multiplex Assay to Identify Dual Action Probes in a Cell Model of Huntington: Cytoprotection (ATP); also: nearly all actives have a fitted effect of over 45% in size;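 as to Cytoprotection (ATP increase): toxic huntingtin expression switched on by the ecdysone agonist tebufenozide; % of control where 0% means no effect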
Settings: PC12 HTT-Q103 induced, ATP luminescence, 40 h; series mostly up to 56.4 µM
Excerpt: NIH Chemical Genomics Center [NCGC]
NIH Molecular Libraries Probe Production centers Network [MLPCN]
Assay Submitter (PI): Wei Zheng
Huntington's disease is a neurodegenerative disorder caused by a trinucleotide repeat expansion in Exon 1 of the Huntingtin gene. The CAG trinucleotide encodes glutamine and polyglutamine expansions cause cell death in selective areas of the brain. Huntington polyglutamine repeats have the tendency to form aggregates which are observable in later stages of the disease. The exact nature of the aggregates, whether toxic, protective, or insignificant, is unclear.
A stable PC12 cell line containing a gene fusion of Exon 1 of the Huntingtin gene linked to GFP under the control of the inducible ecdysone promoter were used as the cell-based model of Huntington Disease for high throughput screening. Exon 1 of the Huntingtin gene contained an expansion of 103 polyglutamines (Q103) which, when expressed, caused cell death and distinct, bright GFP aggregates. The amount of cell death and the size and intensity of GFP aggregates increased over time and induction level. The cell death were quantified with a measurement of ATP content in the cells. A maximal 40-50% of cell death was observed when the Huntington gene was induced in this cell line.
We optimized this assay in a homogeneous 1536 well format. A quantitative high throughput screen (qHTS) was conducted on the PC12 cells which were induced to express the toxic fusion construct. Small molecules which prevented cell death were identified by using a luminescent ATP quantification method (Perkin Elmer's ATPlite).
PC12 cells stably containing a construct with an ecdysone inducible promoter expressing GFP fused to the exon 1 of HTTQ103 (Huntington protein which containing a 103 ployglutamine expansion) were used.
NCGC Assay Protocol Summary:
Sequence, Parameter, Description
1, Reagent, 5 uL 1500 cells/well 1536 TC treated White clear bottom plate
2, Compound, 23 nL Tebufenozide inducer (100 nM final) to all columns
3, Compound, 23 nL 40 uM to 0.5 nM Libraries
5, Reagent, 5 ul ATPLite cell death assay reagent
6, Detector, 4 sec integration with a Viewlux Luminescent
Media consisted of phenol red free DMEM + 5% equine serum (Hyclone # SH30072.03 ), 5% supplemented Bovine Calf Serum (Hyclone # SH30074.03 ), 1x pen/strep, no G418
Control columns: 1 = DMSO, 2= 2 uM teb dilns (1:1), 4 = 100 nM Teb inducer. Sample columns received 100 nM Teb.
Potency is read from the fitted curve at half-maximal effect.

Cytoprotection (ATP increase), inactive:
COc1ccc(CCCOC(Cn2ccnc2)c2ccc(OC)cc2)cc1 (configuration not stated), O=C(c1cc2ccccc2o1)N1CCN(Cc2ccccc2)CC1, COc1ccc(-c2nc(-c3ccccc3)oc2Nc2ccc3ccccc3c2)cc1, C[C@@H]1C(c2ccc(F)cc2)=NN(c2ccc(Br)cc2)[C@H]1C(=O)N1CCOC1=O, COc1ccc2c(c1)O[C@@H](c1ccc3c(c1)OCO3)[C@H](OC(=O)NCc1ccco1)C2=O, CCOC(=O)N1CCN(CC(=O)Nc2ccc(F)cc2)CC1 -4.62% [at 10 µM], CCN1C(=O)N[C@@H](CCc2ccccc2)C(C(=O)OC)=C1C -1.46% [at 10 µM], C=CCNC(=O)c1ccc2c3n(nc2c1)-c1ccc(C)cc1CO3 -15% [at 10 µM], CCCCCCCC/C=C\CCCCCCCC(=O)OC[C@H](CO)OC(C)=O, O=C(/C=C/c1cccc(F)c1)NC1CC1, C=CC1=C2C=C(C3CC3)N(CC(C)C)C=C2C(=O)C(C)(OC(=O)c2ccco2)C1=O (configuration not stated) -19.6% [at 10 µM], Cc1ccc(Nc2nc(N)nc(CSc3nnc(C)s3)n2)cc1 18.8% [at 10 µM], NCCC(=O)c1ccccc1N, O=C1OCCN1C(=O)[C@H]1[C@H](c2ccccc2)C(c2ccc(F)cc2)=NN1c1ccccc1, CC(C)(C)OC(=O)NCCCCC1=CC2=CC(=O)C(C)(OC(=O)c3cccs3)C(=O)C2=CO1 (configuration not stated), Cc1cc2oc(=O)cc(-c3ccccc3)c2c(C)c1-c1ccc(OC(F)(F)F)cc1, C=C1O[C@@](CO)(n2cnc3c(N)ncnc32)[C@H](O)[C@@H]1O, CCOC(=O)C1=C(C)c2ccccc2OC1C(=O)OCC (configuration not stated), COCOc1cc(OC)ccc1C(=O)/C=C/c1ccc([N+](=O)[O-])cc1, CCCCCCCCCCCCCCCCO, COC(=O)C1(C(C)=O)CC2=CC[C@H]3C(=O)N(c4ccccc4)C(=O)[C@H]3[C@@H]2Cc2ccccc2[C@@H]1C[N+](=O)[O-] (some centres not stated), Cc1ccc(CC2(O)CCN(CCOc3ccc(O)cc3)CC2)cc1, C=CCN1c2ccccc2[C@]23C[C@@H](C(=O)OC)N(S(=O)(=O)c4ccc([N+](=O)[O-])cc4)C2=NC(C(=O)OC)=C(C(=O)OC)[C@H]13 -23.4% [at 10 µM], CC(C)(O)c1ccccc1CC[C@H](SCC1(CC(=O)O)CC1)c1cccc(/C=C/c2ccc3ccc(Cl)cc3n2)c1, NC(=O)c1c(NC(=O)CSc2nc(N)cc(=O)[nH]2)sc2c1CCCC2 2.28% [at 10 µM]

Potency, active:
CCn1c(-c2ccoc2C)n[nH]c1=S 5.62 µM, COc1ccc(-c2nc(-c3ccccc3)no2)c(OC)c1 5.62 µM
